Data as given in PubChem BioAssay.
Values without a mark were called inactive. Active and inactive are the calls of the source.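 How the source made its calls: active means thallium flux through the channel raised or lowered by more than 3 SD from vehicle-only wells, actives on both sides; inactive means the rest.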

These molecules were tested on R275C (assay: BK channel mutant inhibitors and activators – cell-based, U2OS BacMam, thallium flux, beta subunits, selectivity assay, profiling panel (AID 1259406;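 further: initial slope of Thallos dye fluorescence rise after thallium is added; log ratio against the mean of 0.3% DMSO vehicle wells on the same plate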)). Settings: U2OS BacMam BK variants, at 30 µM.

SMILES | log fold change Tl+ flux
COC(=O)[C@H](c1ccccc1Cl)N1CCc2sccc2C1 | 0.027
COc1ccc(/C=C/C(=O)Nc2ccccc2C(=O)O)cc1OC | -0.0585
CC1=C(/C=C/C(C)=C/C=C/C(C)=C\C(=O)O)C(C)(C)CCC1 | -0.0306
Cc1cccc(C)c1NC(=O)C1CCCCN1C (configuration not stated) | -0.0395
CN(C)c1nc(N(C)C)nc(N(C)C)n1 | -0.00384
CC[C@H]1OC(=O)[C@H](C)[C@@H](O[C@H]2C[C@@](C)(OC)[C@@H](O)[C@H](C)O2)[C@H](C)[C@@H](O[C@@H]2O[C@H](C)C[C@H](N(C)C)[C@H]2O)[C@](C)(OC)C[C@@H](C)C(=O)[C@H](C)[C@@H](O)[C@]1(C)O | -0.104
CNCCC(Oc1ccc(C(F)(F)F)cc1)c1ccccc1 (configuration not stated) | -0.0214
CS(=O)(=O)c1ccc(C2=C(c3ccccc3)C(=O)OC2)cc1 | -0.068
Cc1occc(=O)c1O | -0.0195
Nc1ncnc2c1ncn2[C@@H]1O[C@H](CO)[C@@H](O)[C@@H]1O | 0.00664
CC(C)NCC(O)COc1ccc(CC(N)=O)cc1 (configuration not stated) | -0.00467
C[N+]1(C)CCCC(OC(=O)C(O)(c2ccccc2)c2ccccc2)C1 (configuration not stated) | 0.00512
CC(C)NCC(O)COc1cccc2ccccc12 (configuration not stated) | -0.0109
CCc1ccc(CCOc2ccc(CC3SC(=O)NC3=O)cc2)nc1 (configuration not stated) | -0.057
CCCCC(=O)N(Cc1ccc(-c2ccccc2-c2nn[nH]n2)cc1)[C@H](C(=O)O)C(C)C | -0.0315
C[C@H]1COc2c(N3CCN(C)CC3)c(F)cc3c(=O)c(C(=O)O)cn1c23 | -0.0297
O=[N+]([O-])c1cccc2cn[nH]c12 | -0.025
COc1ccc(-c2cc(=O)c3c(OC)c(OC)c(OC)c(OC)c3o2)cc1OC | -0.784 (active)
CC(C(=O)O)c1ccc(-c2ccccc2)c(F)c1 (configuration not stated) | -0.0123

Each molecule was assayed on R275C/beta1 in the same assay as above. Settings: U2OS BacMam BK variants, at 30 µM.

SMILES | log fold change Tl+ flux
COC(=O)[C@H](c1ccccc1Cl)N1CCc2sccc2C1 | -0.0372
COc1ccc(/C=C/C(=O)Nc2ccccc2C(=O)O)cc1OC | -0.0786
CC1=C(/C=C/C(C)=C/C=C/C(C)=C\C(=O)O)C(C)(C)CCC1 | -0.0172
Cc1cccc(C)c1NC(=O)C1CCCCN1C (configuration not stated) | -0.0108
CN(C)c1nc(N(C)C)nc(N(C)C)n1 | -0.054
CC[C@H]1OC(=O)[C@H](C)[C@@H](O[C@H]2C[C@@](C)(OC)[C@@H](O)[C@H](C)O2)[C@H](C)[C@@H](O[C@@H]2O[C@H](C)C[C@H](N(C)C)[C@H]2O)[C@](C)(OC)C[C@@H](C)C(=O)[C@H](C)[C@@H](O)[C@]1(C)O | -0.0277
CNCCC(Oc1ccc(C(F)(F)F)cc1)c1ccccc1 (configuration not stated) | 0.297 (active)
CS(=O)(=O)c1ccc(C2=C(c3ccccc3)C(=O)OC2)cc1 | 0.023
Cc1occc(=O)c1O | -0.0131
Nc1ncnc2c1ncn2[C@@H]1O[C@H](CO)[C@@H](O)[C@@H]1O | -0.0305
CC(C)NCC(O)COc1ccc(CC(N)=O)cc1 (configuration not stated) | 0.0259
C[N+]1(C)CCCC(OC(=O)C(O)(c2ccccc2)c2ccccc2)C1 (configuration not stated) | 0.0318
CC(C)NCC(O)COc1cccc2ccccc12 (configuration not stated) | 0.0491
CCc1ccc(CCOc2ccc(CC3SC(=O)NC3=O)cc2)nc1 (configuration not stated) | -0.028
CCCCC(=O)N(Cc1ccc(-c2ccccc2-c2nn[nH]n2)cc1)[C@H](C(=O)O)C(C)C | 0.0112
C[C@H]1COc2c(N3CCN(C)CC3)c(F)cc3c(=O)c(C(=O)O)cn1c23 | 0.0187
O=[N+]([O-])c1cccc2cn[nH]c12 | -0.0288
COc1ccc(-c2cc(=O)c3c(OC)c(OC)c(OC)c(OC)c3o2)cc1OC | -0.176 (active)
CC(C(=O)O)c1ccc(-c2ccccc2)c(F)c1 (configuration not stated) | 0.0432

The molecules below were run on R275C/beta2Delta in the same assay as above. Settings: U2OS BacMam BK variants, at 30 µM.

SMILES | log fold change Tl+ flux
COC(=O)[C@H](c1ccccc1Cl)N1CCc2sccc2C1 | -0.0599
COc1ccc(/C=C/C(=O)Nc2ccccc2C(=O)O)cc1OC | 0.0483
CC1=C(/C=C/C(C)=C/C=C/C(C)=C\C(=O)O)C(C)(C)CCC1 | 0.0302
Cc1cccc(C)c1NC(=O)C1CCCCN1C (configuration not stated) | 0.00999
CN(C)c1nc(N(C)C)nc(N(C)C)n1 | -0.0096
CC[C@H]1OC(=O)[C@H](C)[C@@H](O[C@H]2C[C@@](C)(OC)[C@@H](O)[C@H](C)O2)[C@H](C)[C@@H](O[C@@H]2O[C@H](C)C[C@H](N(C)C)[C@H]2O)[C@](C)(OC)C[C@@H](C)C(=O)[C@H](C)[C@@H](O)[C@]1(C)O | 0.033
CNCCC(Oc1ccc(C(F)(F)F)cc1)c1ccccc1 (configuration not stated) | 0.0608
CS(=O)(=O)c1ccc(C2=C(c3ccccc3)C(=O)OC2)cc1 | 0.00437
Cc1occc(=O)c1O | 0.041
Nc1ncnc2c1ncn2[C@@H]1O[C@H](CO)[C@@H](O)[C@@H]1O | -0.0267
CC(C)NCC(O)COc1ccc(CC(N)=O)cc1 (configuration not stated) | -0.0455
C[N+]1(C)CCCC(OC(=O)C(O)(c2ccccc2)c2ccccc2)C1 (configuration not stated) | -0.0151
CC(C)NCC(O)COc1cccc2ccccc12 (configuration not stated) | 0.188 (active)
CCc1ccc(CCOc2ccc(CC3SC(=O)NC3=O)cc2)nc1 (configuration not stated) | -0.0196
CCCCC(=O)N(Cc1ccc(-c2ccccc2-c2nn[nH]n2)cc1)[C@H](C(=O)O)C(C)C | 0.014
C[C@H]1COc2c(N3CCN(C)CC3)c(F)cc3c(=O)c(C(=O)O)cn1c23 | -0.00628
O=[N+]([O-])c1cccc2cn[nH]c12 | 0.0285
COc1ccc(-c2cc(=O)c3c(OC)c(OC)c(OC)c(OC)c3o2)cc1OC | -0.278 (active)
CC(C(=O)O)c1ccc(-c2ccccc2)c(F)c1 (configuration not stated) | 0.0621
